{"source": "the supplement of paper PMC9135407", "system": "primary human hepatic stellate cells (donor 1)", "experiment": "scaled lipid accumulation score (0 = DMSO-like, 1 = nortriptyline-like); higher = stronger HSC inactivation (lipid re-accumulation), active = hit call of the paper", "settings": "48 h", "key": {"[1]": {"settings": "library stock concentration: 1 mM"}, "[2]": {"settings": "library stock concentration: 10 mM"}, "[3]": {"settings": "library stock concentration: 3.33 mM"}, "[4]": {"settings": "library stock concentration: 400 uM"}, "[5]": {"settings": "library stock concentration: 2 mM"}, "[6]": {"settings": "library stock concentration: 80 uM"}}, "note": "Values joined by “and” are separate entries in the source; they are usually repeats but may differ in a detail not shown here. Equal values may be shown once. Where a name gives a salt, the structure may show the parent alone. Out of some 5,800 compounds screened, about 620 (11%) showed activity. The list comes from a sample in which actives are over-represented; it also holds similar structures and randomly drawn compounds. Values without a mark were called inactive.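 How the source made its calls: active = score above a cut-off or among the top three wells of a plate; in these data no inactive exceeds 0.85.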"}
{"molecule": "CCCCCCCCC=CCC=CCC=CCCCC(=O)O", "note": "[5(Z),8(Z),11(Z)-Eicosatrienoic Acid]", "values": [{"measurement": "scaled lipid accumulation score", "setting": "[1]", "result": 0.072}]}
{"molecule": "OC[C@H]1NC[C@H](O)[C@@H](O)[C@@H]1O", "note": "[1-Deoxynojirimycin hydrochloride]", "values": [{"measurement": "scaled lipid accumulation score", "setting": "[2]", "result": "≤ -0.07"}]}
{"molecule": "CNC(=O)[C@H]1O[C@@H](n2cnc3c(NCc4cccc(I)c4)nc(Cl)nc32)[C@H](O)[C@@H]1O", "note": "[Chloro-IB-MECA]", "values": [{"measurement": "scaled lipid accumulation score", "setting": "[2]", "result": "≤ -0.07"}]}
{"molecule": "CNC(=O)[C@H]1O[C@@H](n2cnc3c(NCc4cccc(I)c4)nc(Cl)nc32)[C@H](O)[C@@H]1O", "values": [{"measurement": "scaled lipid accumulation score", "setting": "[2]", "result": 0.019}]}
{"molecule": "Cc1cc(CS(=O)(=O)c2ccccc2)cc(OCc2ccc(CN3CCC[C@@H]3CO)cc2)c1", "note": "[listing 1 of 2 here]", "values": [{"measurement": "scaled lipid accumulation score", "setting": "[3]", "result": "≤ -0.009"}]}
{"molecule": "Cc1cc(CS(=O)(=O)c2ccccc2)cc(OCc2ccc(CN3CCC[C@@H]3CO)cc2)c1", "note": "[listing 2 of 2 here]", "values": [{"measurement": "scaled lipid accumulation score", "setting": "[2]", "result": "1.03 (active)"}]}
{"molecule": "CCCCC[C@H](O)/C=C/[C@@H]1[C@@H](CCCCCCC(=O)O)[C@H](O)C[C@H]1O", "note": "[Prostaglandin F1.beta.]", "values": [{"measurement": "scaled lipid accumulation score", "setting": "[1]", "result": "≤ 0"}]}
{"molecule": "COc1ccc2c3n(c(=NC(=O)c4cccnc4)nc2c1OC)CCN3", "values": [{"measurement": "scaled lipid accumulation score", "setting": "[4]", "result": "≤ -0.005"}, {"measurement": "scaled lipid accumulation score", "setting": "[5]", "result": "≤ -0.005"}, {"measurement": "scaled lipid accumulation score", "setting": "[2]", "result": "≤ -0.005"}]}
{"molecule": "CCCCC[C@H](O)/C=C/[C@H]1CC[C@@H](O)[C@@H]1C/C=C\\CCCC(=O)O", "note": "[11-deoxy Prostaglandin F2.beta.]", "values": [{"measurement": "scaled lipid accumulation score", "setting": "[1]", "result": "≤ 0"}]}
{"molecule": "CCCCCCCCCCC1=C(C)C(=O)C(OC)=C(OC)C1=O", "note": "[Decylubiquinone]", "values": [{"measurement": "scaled lipid accumulation score", "setting": "library stock concentration: 15.5 mM", "result": "≤ -0.021"}]}
{"molecule": "CCC1(C)OC(=O)N(C)C1=O", "note": "(centres undefined)", "values": [{"measurement": "scaled lipid accumulation score", "setting": "[2]", "result": "≤ 0"}]}
{"molecule": "CCN1CCN(Cc2ccc(Nc3ncc(F)c(-c4cc(F)c5nc(C)n(C(C)C)c5c4)n3)nc2)CC1", "note": "[Abemaciclib] [listing 1 of 2 here]", "values": [{"measurement": "scaled lipid accumulation score", "setting": "[6]", "result": 0.332}, {"measurement": "scaled lipid accumulation score", "setting": "[4]", "result": 0.55}, {"measurement": "scaled lipid accumulation score", "setting": "[2]", "result": 0.691}]}
{"molecule": "CCN1CCN(Cc2ccc(Nc3ncc(F)c(-c4cc(F)c5nc(C)n(C(C)C)c5c4)n3)nc2)CC1", "note": "[Abemaciclib] [listing 2 of 2 here]", "values": [{"measurement": "scaled lipid accumulation score", "setting": "[5]", "result": "0.882 (active)"}]}
{"molecule": "CCN1CCN(Cc2ccc(Nc3ncc(F)c(-c4cc(F)c5nc(C)n(C(C)C)c5c4)n3)nc2)CC1.CS(=O)(=O)O", "values": [{"measurement": "scaled lipid accumulation score", "setting": "[3]", "result": "0.963 (active)"}, {"measurement": "scaled lipid accumulation score", "setting": "[2]", "result": "0.943 (active)"}]}
{"molecule": "CC(=O)N[C@@H](CSC/C=C(\\C)CCC=C(C)C)C(=O)O", "note": "[N-Acetyl-S-geranyl-L-cysteine]", "values": [{"measurement": "scaled lipid accumulation score", "setting": "[1]", "result": "≤ -0.021"}]}
{"molecule": "CCC(=O)O[C@H]1CC[C@H]2[C@@H]3CCc4cc(O)ccc4[C@H]3CC[C@]12C", "note": "[Estradiol propionate]", "values": [{"measurement": "scaled lipid accumulation score", "setting": "library stock concentration: 6.1 mM", "result": 0.254}, {"measurement": "scaled lipid accumulation score", "setting": "[2]", "result": 0.443}]}
{"molecule": "O=C1OC2(c3ccc(O)cc3Oc3cc(OS(=O)(=O)c4c(F)c(F)c(F)c(F)c4F)ccc32)c2ccccc21", "note": "(centres undefined) [Pentafluorobenzenesulfonyl fluorescein]", "values": [{"measurement": "scaled lipid accumulation score", "setting": "[1]", "result": "≤ 0"}]}
{"molecule": "CO[C@H]1C[C@@H]2CC[C@@H](C)[C@@](O)(O2)C(=O)C(=O)N2CCCC[C@H]2C(=O)O[C@H]([C@H](C)C[C@@H]2CC[C@@H](OC(=O)C(C)(CO)CO)[C@H](OC)C2)CC(=O)[C@H](C)/C=C(\\C)[C@@H](O)[C@@H](OC)C(=O)[C@H](C)C[C@H](C)/C=C/C=C/C=C/1C", "values": [{"measurement": "scaled lipid accumulation score", "setting": "[3]", "result": 0.032}, {"measurement": "scaled lipid accumulation score", "setting": "[2]", "result": 0.094}]}
{"molecule": "CN1CCN(C2CCN(C(=O)Nc3cc(Oc4ccc(NC(=O)C5(C(=O)Nc6ccc(F)cc6)CC5)c(F)c4)ccn3)CC2)CC1", "note": "[Golvatinib (E7050)] [listing 1 of 2 here]", "values": [{"measurement": "scaled lipid accumulation score", "setting": "[3]", "result": "0.979 (active)"}]}
{"molecule": "CN1CCN(C2CCN(C(=O)Nc3cc(Oc4ccc(NC(=O)C5(C(=O)Nc6ccc(F)cc6)CC5)c(F)c4)ccn3)CC2)CC1", "note": "[Golvatinib (E7050)] [listing 2 of 2 here]", "values": [{"measurement": "scaled lipid accumulation score", "setting": "[2]", "result": 0.429}]}
{"molecule": "CC/C=C\\C/C=C\\C/C=C\\C/C=C\\C/C=C\\C/C=C\\CCC(=O)NCCO", "note": "[Docosahexaenoyl Ethanolamide]", "values": [{"measurement": "scaled lipid accumulation score", "setting": "[1]", "result": 0.03}]}
{"molecule": "COc1cc(OC2CCN(C)CC2)ccc1Nc1ncc2c(n1)n(C1CCCC1)c(=O)n2C", "note": "[listing 1 of 2 here]", "values": [{"measurement": "scaled lipid accumulation score", "setting": "[3]", "result": 0.441}]}
{"molecule": "COc1cc(N2CCC(N3CCN(C)CC3)CC2)ccc1Nc1ncnc(Nc2ccccc2S(=O)(=O)C(C)C)n1", "values": [{"measurement": "scaled lipid accumulation score", "setting": "[6]", "result": "≤ 0"}, {"measurement": "scaled lipid accumulation score", "setting": "[4]", "result": 0.045}, {"measurement": "scaled lipid accumulation score", "setting": "[5]", "result": 0.433}, {"measurement": "scaled lipid accumulation score", "setting": "[2]", "result": 0.819}]}
{"molecule": "COc1cc(OC2CCN(C)CC2)ccc1Nc1ncc2c(n1)n(C1CCCC1)c(=O)n2C", "note": "[listing 2 of 2 here]", "values": [{"measurement": "scaled lipid accumulation score", "setting": "[2]", "result": "1.06 (active)"}]}
{"molecule": "C[C@H](C(=O)O)c1ccc(-c2ccccc2)c(F)c1", "note": "[(S)-Flurbiprofen]", "values": [{"measurement": "scaled lipid accumulation score", "setting": "[1]", "result": 0.003}]}
{"molecule": "Oc1cccc(-c2nc(N3CCOCC3)c3oc4ncccc4c3n2)c1", "note": "[listing 1 of 2 here]", "values": [{"measurement": "scaled lipid accumulation score", "setting": "[6]", "result": 0.118}, {"measurement": "scaled lipid accumulation score", "setting": "[4]", "result": "0.051 and ≤ -0.005"}, {"measurement": "scaled lipid accumulation score", "setting": "[1]", "result": "≤ 0"}, {"measurement": "scaled lipid accumulation score", "setting": "[5]", "result": "≤ -0.009 and ≤ -0.005"}, {"measurement": "scaled lipid accumulation score", "setting": "[3]", "result": "0.203 and 0.016"}, {"measurement": "scaled lipid accumulation score", "setting": "[2]", "result": "0.796 and 0.279"}]}
{"molecule": "Oc1cccc(-c2nc(N3CCOCC3)c3sccc3n2)c1", "note": "[PI3-Kinase .alpha. Inhibitor 2]", "values": [{"measurement": "scaled lipid accumulation score", "setting": "[1]", "result": "≤ 0"}]}
{"molecule": "O=c1cc(N2CCOCC2)oc2c1ccc1ccccc12", "values": [{"measurement": "scaled lipid accumulation score", "setting": "[6]", "result": "≤ 0"}, {"measurement": "scaled lipid accumulation score", "setting": "[4]", "result": "≤ 0"}, {"measurement": "scaled lipid accumulation score", "setting": "[5]", "result": "≤ 0"}, {"measurement": "scaled lipid accumulation score", "setting": "[2]", "result": "≤ 0 and 0.033"}]}
{"molecule": "O=c1cc(N2CCOCC2)oc2c1ccc1ccccc12", "note": "[DNA-PK Inhibitor II]", "values": [{"measurement": "scaled lipid accumulation score", "setting": "[3]", "result": "≤ 0"}]}
{"molecule": "Nc1ccc(C(=O)Nc2cccc(-c3nc(N4CCOCC4)c4oc5ncccc5c4n3)c2)cn1", "note": "[listing 1 of 3 here]", "values": [{"measurement": "scaled lipid accumulation score", "setting": "[2]", "result": "0.995 (active)"}]}
{"molecule": "Oc1cccc(-c2nc(N3CCOCC3)c3oc4ncccc4c3n2)c1", "note": "[listing 2 of 2 here]", "values": [{"measurement": "scaled lipid accumulation score", "setting": "[2]", "result": "0.923 (active)"}]}
{"molecule": "COc1ccc(-c2nc(N3CCOCC3)c3sc(CN(C)c4ncc(C(=O)NO)cn4)cc3n2)cn1", "values": [{"measurement": "scaled lipid accumulation score", "setting": "[6]", "result": 0.745}, {"measurement": "scaled lipid accumulation score", "setting": "[4]", "result": 0.648}, {"measurement": "scaled lipid accumulation score", "setting": "[5]", "result": 0.67}, {"measurement": "scaled lipid accumulation score", "setting": "[3]", "result": 0.439}, {"measurement": "scaled lipid accumulation score", "setting": "[2]", "result": "0.447 and 0.588"}]}
{"molecule": "Cc1c(CN2CCN(C(=O)[C@H](C)O)CC2)sc2c(N3CCOCC3)nc(-c3cnc(N)nc3)nc12", "values": [{"measurement": "scaled lipid accumulation score", "setting": "[6]", "result": 0.079}, {"measurement": "scaled lipid accumulation score", "setting": "[4]", "result": "≤ -0.015"}, {"measurement": "scaled lipid accumulation score", "setting": "[5]", "result": "≤ -0.016"}, {"measurement": "scaled lipid accumulation score", "setting": "[3]", "result": "≤ 0"}, {"measurement": "scaled lipid accumulation score", "setting": "[2]", "result": "≤ 0 and ≤ -0.016"}]}
{"molecule": "Nc1ccc(C(=O)Nc2cccc(-c3nc(N4CCOCC4)c4oc5ncccc5c4n3)c2)cn1", "note": "[listing 2 of 3 here]", "values": [{"measurement": "scaled lipid accumulation score", "setting": "[2]", "result": "0.915 (active)"}]}
{"molecule": "CC(C)(O)c1cc2nc(-c3cnc(N)nc3)nc(N3CCOCC3)c2s1", "values": [{"measurement": "scaled lipid accumulation score", "setting": "[4]", "result": "≤ -0.005"}, {"measurement": "scaled lipid accumulation score", "setting": "[5]", "result": "≤ -0.005"}, {"measurement": "scaled lipid accumulation score", "setting": "[2]", "result": 0.006}]}
{"molecule": "Nc1ccc(C(=O)Nc2cccc(-c3nc(N4CCOCC4)c4oc5ncccc5c4n3)c2)cn1", "note": "[listing 3 of 3 here]", "values": [{"measurement": "scaled lipid accumulation score", "setting": "[6]", "result": "≤ -0.009"}, {"measurement": "scaled lipid accumulation score", "setting": "[4]", "result": "0.031 and ≤ -0.005"}, {"measurement": "scaled lipid accumulation score", "setting": "[5]", "result": 0.229}, {"measurement": "scaled lipid accumulation score", "setting": "[3]", "result": 0.647}]}
{"molecule": "Cl.Nc1ccc(C(=O)Nc2cccc(-c3nc(N4CCOCC4)c4oc5ncccc5c4n3)c2)cn1", "values": [{"measurement": "scaled lipid accumulation score", "setting": "[5]", "result": "1.74 (active)"}, {"measurement": "scaled lipid accumulation score", "setting": "[2]", "result": "1.25 (active)"}]}
